Only some compounds are listed: those with a hit (about 2.2% of all), similar ones and a draw of the others.
LGR2 antag = blocks bursicon-induced cAMP signaling via Drosophila LGR2; HEK293 LGR2, CRE-luciferase, bursicon-stimulated, 4 h; inhibition, % at 9.99 µM; 0.35% of 380,000 active;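 active = drop in luminescence signal, shown as inhibition above about 50% in the replicate tests, limit read from the data, passing the limit was not always enough; inconclusive = probably only some replicates passing the limit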;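 note: agonist challenge used bursicon conditioned medium at about half maximal strength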
TROY NFkB inh = inhibitors of TROY-dependent NF-kB signaling; Q293 LMP1-TROYcd NF-kB luciferase reporter, 4 h; inhibition, % at 10 µM; 0.98% of 360,000 active; AID 1347056;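 active = compounds whose plate-normalised and pattern-corrected inhibition of the luciferase reporter signal at the single screening dose is 50% or more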
TWEAK Fn14 block = blocks TWEAK-Fn14 interaction in a reporter cell assay. inhibition, % at 10 µM. TWEAK-stimulated Fn14 reporter cells, luciferase luminescence, 8 h. 2% of 360,000 active; in the data active = inhibition above about 50%
HSP90 refold inh = blocks HSP90-mediated luciferase refolding in reticulocyte lysate. Rabbit reticulocyte lysate, luciferase refolding luminescence, 3 h. AID 1789. inhibition, % at 5.6 µM. 0.91% of 290,000 active;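 active = inhibition above the screen-wide mean plus 3 SD, computed separately per campaign, cut at about 16% in these data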;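 note: inhibitors lower the luminescence because luciferase stays unfolded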
HSP90 confirm = HSP90 inhibition, confirmation assay | shares compounds with HSP90 refold inh | 64% of 2,300 active | AID 1846 | rabbit reticulocyte lysate, luciferase refolding luminescence, 3 h | inhibition, % at 5.9 µM; in the data active = inhibition above about 18%
luciferase ctr = blocks native firefly luciferase in HSP90 counter-screen; 48% of 2,300 active; shares compounds with HSP90 refold inh; inhibition, % at 5.9 µM; purified native firefly luciferase, luminescence;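 active = inhibition above the mean inhibition of all tested sample wells plus 3 SD, cut at about 10% in these data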
Target sequence (P08659 whole entry, looked up): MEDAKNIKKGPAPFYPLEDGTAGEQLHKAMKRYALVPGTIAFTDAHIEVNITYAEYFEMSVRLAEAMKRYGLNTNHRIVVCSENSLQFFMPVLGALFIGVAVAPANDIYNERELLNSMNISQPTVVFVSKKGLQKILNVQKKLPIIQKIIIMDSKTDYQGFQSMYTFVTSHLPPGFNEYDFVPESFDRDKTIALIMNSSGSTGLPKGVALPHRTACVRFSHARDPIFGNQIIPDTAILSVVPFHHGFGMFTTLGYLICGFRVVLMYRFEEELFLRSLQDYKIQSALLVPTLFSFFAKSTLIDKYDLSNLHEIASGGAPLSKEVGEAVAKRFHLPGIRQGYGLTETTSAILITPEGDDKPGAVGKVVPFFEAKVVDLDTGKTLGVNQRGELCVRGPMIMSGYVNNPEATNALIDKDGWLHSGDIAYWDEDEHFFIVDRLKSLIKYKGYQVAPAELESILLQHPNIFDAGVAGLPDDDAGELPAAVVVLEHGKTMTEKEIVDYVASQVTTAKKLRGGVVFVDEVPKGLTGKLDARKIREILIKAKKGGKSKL
Large screens that a line does not name were inactive (follow-up assays come after a bar, where shown); ! = repeats disagree.

O=C1CNC[C@@H]2[C@@H](c3ccc(Br)cc3)[C@H](CO)N12	none (no result: TROY NFkB inh, TWEAK Fn14 block, HSP90 refold inh)
COc1cccc(-c2ccc3n(c2=O)C[C@H]2[C@H](CO)[C@@H](C(=O)O)[C@@H]3N2Cc2ccccc2F)c1	none (no result: TROY NFkB inh, TWEAK Fn14 block, HSP90 refold inh)
COC(=O)[C@@H]1[C@@H](CO)[C@@H]2Cn3c(ccc(-c4ccccc4)c3=O)[C@H]1N2CC1CC1	none (no result: TROY NFkB inh, TWEAK Fn14 block, HSP90 refold inh)
O=C(NC1CCCCC1)Oc1cc2oc(=O)sc2cc1Cl	HSP90 refold inh 18 | HSP90 confirm inactive | luciferase ctr inactive
N#Cc1ncc(N=Cc2ccc(N(CCCl)CCCl)cc2)s1	TWEAK Fn14 block 53 (no result: HSP90 refold inh)
COC(=O)[C@@H]1[C@@H](CO)[C@@H]2Cn3c(ccc(-c4ccccc4)c3=O)[C@H]1N2S(=O)(=O)c1ccccc1C	none (no result: TROY NFkB inh, TWEAK Fn14 block, HSP90 refold inh)
COC(=O)[C@H]1[C@H](CO)[C@H]2Cn3c(ccc(/C=C/c4ccccc4)c3=O)[C@@H]1N2CC1CCCC1	none (no result: TROY NFkB inh, TWEAK Fn14 block, HSP90 refold inh)
COc1ccc(OC(=O)N(C)C[C@@H]2OCc3ccccc3-c3c(n(C)c4ccccc34)C(=O)N([C@@H](C)CO)C[C@H]2C)cc1	none (no result: TROY NFkB inh, TWEAK Fn14 block, HSP90 refold inh)
CC=Cc1ccc2n(c1=O)C[C@@H]1[C@@H](CO)[C@H](C(=O)OC)[C@H]2N1S(=O)(=O)c1ccccc1C (mixture of isomers)	none (no result: TROY NFkB inh, TWEAK Fn14 block, HSP90 refold inh)
COc1ccc(C(=O)N/N=C/C23CC[C@@H](O)CC2(O)CC[C@@H]2[C@@H]3CCC3(C)C(C4=CC(=O)OC4)CCC23O)cc1 (stereo partly specified)	none
CC(=O)OC1C(O)C(C)OC(OC2C(OC(=O)C3CCC4C(C3)OC3(CC(OC(=O)/C=C/c5ccccc5)C(C)CO3)C43CO3)OC(C)C(O)C2OC(C)=O)C1O (stereo unspecified)	LGR2 antag 99, TROY NFkB inh 84, TWEAK Fn14 block 101 (no result: HSP90 refold inh)
CN(C)C(=O)Oc1ccc(-c2cn3cc(Cl)ccc3n2)cc1	HSP90 refold inh 33 | HSP90 confirm 34 | luciferase ctr 21
C[CH2][Hg][S]c1ccccc1C(=O)O	LGR2 antag 96, TWEAK Fn14 block 92 (no result: HSP90 refold inh)
CC(C)CC#Cc1ccc([C@H]2[C@H](CO)N3CCCCN(C(=O)Cc4ccccn4)C[C@@H]23)cc1	none (no result: TROY NFkB inh, TWEAK Fn14 block, HSP90 refold inh)
COc1ccc(OC(=O)N(C)C[C@H]2OCc3ccccc3-c3c(n(C)c4ccccc34)C(=O)N([C@@H](C)CO)C[C@@H]2C)cc1	none (no result: TROY NFkB inh, TWEAK Fn14 block, HSP90 refold inh)
COc1ccc(N2C(=O)NC(=O)/C(=C\c3cn(C)c4ccccc34)C2=O)cc1	HSP90 refold inh 28 | HSP90 confirm inactive | luciferase ctr inactive
CCCN1[C@@H]2c3ccc(-c4ccc(OC)cc4)c(=O)n3C[C@H]1[C@H](CO)[C@H]2C(=O)OC	none (no result: TROY NFkB inh, TWEAK Fn14 block, HSP90 refold inh)
COc1ccc(-n2nnnc2C(CCc2ccccc2)N2CCC(n3c(=O)[nH]c4ccccc43)CC2)cc1 (stereo unspecified)	LGR2 antag 101.5, TROY NFkB inh 71.7, TWEAK Fn14 block 93.7 (no result: HSP90 refold inh)
Cc1cc(C)cc(N2C(=O)NC(=O)/C(=C\c3cccn3-c3ccccc3)C2=O)c1	TWEAK Fn14 block 66
Cc1ccc(/C=C2\C(=O)NC(=S)N(c3ccccc3F)C2=O)s1	LGR2 antag 88
CCN1[C@@H]2Cn3c(ccc(-c4cccc(OC)c4)c3=O)[C@H]1[C@@H](C(=O)OC)[C@@H]2CO	none (no result: TROY NFkB inh, TWEAK Fn14 block, HSP90 refold inh)
O=C(CCS(=O)(=O)c1ccc(Br)cc1)N1CCC2(CC1)OCCO2	HSP90 refold inh 78 (no result: LGR2 antag) | HSP90 confirm inactive | luciferase ctr inactive
COC(=O)[C@H]1[C@H](CO)[C@H]2Cn3c(ccc(-c4ccc(F)cc4)c3=O)[C@@H]1N2Cc1cccnc1	none (no result: TROY NFkB inh, TWEAK Fn14 block, HSP90 refold inh)
COc1cc(C(c2c(C)[nH]n(-c3ccccc3)c2=O)c2c(C)[nH]n(-c3ccccc3)c2=O)cc(OC)c1OC	HSP90 refold inh 56 | HSP90 confirm inactive | luciferase ctr inactive
C[C@H]1CCC/C=C/[C@@H]2C[C@H](O)C[C@H]2[C@H](O)/C=C/C(=O)O1	TWEAK Fn14 block 55! (no result: HSP90 refold inh)
CC(=O)Nc1ccc(OC(=O)N(C)c2ccc(C)cc2)cc1	none
O=C(O)COc1ccc(Cl)cc1Cl	none (no result: HSP90 refold inh)
CCOC(=O)C1CCN(/C=C2/C(=O)NC(=O)N(c3ccc(OCC)cc3)C2=O)CC1	HSP90 refold inh 24 | HSP90 confirm inactive | luciferase ctr inactive
CC(=O)N1[C@@H]2c3ccc(-c4cccc(C(=O)N(C)C)c4)c(=O)n3C[C@H]1[C@H](CO)[C@H]2C(=O)O	none (no result: TROY NFkB inh, TWEAK Fn14 block, HSP90 refold inh)
COC(=O)[C@@H]1[C@@H](CO)[C@@H]2Cn3c(ccc(C4=CCCCC4)c3=O)[C@H]1N2Cc1ccccc1OC	none (no result: TROY NFkB inh, TWEAK Fn14 block, HSP90 refold inh)
c1ccc(CN2COC3CCCCCC32)cc1 (stereo unspecified)	TROY NFkB inh 55 (no result: LGR2 antag, HSP90 refold inh)
CCCCCCOc1ccc(CN2CCN(CC)CC2)cc1	TROY NFkB inh 60, TWEAK Fn14 block 66, HSP90 refold inh 30 (no result: LGR2 antag) | HSP90 confirm 25 | luciferase ctr inactive
CC(C)[C@H]1C(=O)O[C@H](C(C)C)C(=O)N(C)[C@@H](C(C)C)C(=O)O[C@H](C(C)C)C(=O)N(C)[C@@H](C(C)C)C(=O)O[C@H](C(C)C)C(=O)N1C	TROY NFkB inh 56, TWEAK Fn14 block 56 (no result: LGR2 antag)
Cc1ccnc(-n2c(C)cc(C=C3C(=O)N(C)C(=S)N(C)C3=O)c2C)c1	TWEAK Fn14 block 87 (no result: LGR2 antag)
COc1ccc(C#Cc2ccc([C@H]3[C@H](CO)N4CCCCN(C(=O)Cc5cccnc5)C[C@@H]34)cc2)cc1	none (no result: TROY NFkB inh, TWEAK Fn14 block, HSP90 refold inh)
COC(=O)[C@@H]1[C@@H](CO)[C@@H]2Cn3c(ccc(C4=CCCC4)c3=O)[C@H]1N2Cc1ccccn1	none (no result: TROY NFkB inh, TWEAK Fn14 block, HSP90 refold inh)
Cc1ccc(CN2CCCN(Cc3ccc(C)cc3)S2(=O)=O)cc1	HSP90 refold inh 18 | HSP90 confirm inactive | luciferase ctr inactive
Cc1cccc(C)c1-n1nnnc1C(CCc1ccccc1)N1CCC(n2c(=O)[nH]c3ccccc32)CC1 (stereo unspecified)	TROY NFkB inh 81.5, TWEAK Fn14 block 107.3 (no result: HSP90 refold inh)
Cc1cc(O)c2c(c1)C(=O)C13C(=C2O)C(=O)[C@H]2[C@@H](O)[C@@H]1[C@H]1[C@H](O)[C@@H]3C(=O)C3=C(O)c4c(O)cc(C)cc4C(=O)C312 (stereo partly specified)	TWEAK Fn14 block 72 (no result: LGR2 antag, HSP90 refold inh)
Cc1ccc(OCCOc2cccc(C=C3C(=O)NC(=O)NC3=O)c2)cc1	HSP90 refold inh 30 | HSP90 confirm 45 | luciferase ctr 14
COC(=O)C1=C(c2ccc(OCc3ccccc3)c(F)c2)C[C@@H]2CC[C@H]1N2C	TROY NFkB inh 52 (no result: HSP90 refold inh)
CC(C)n1c(O)c(C2c3cc(Cl)ccc3Oc3[nH]c(=O)n(C(C)C)c(=O)c32)c(=O)[nH]c1=O (stereo unspecified)	TWEAK Fn14 block 100.1 (no result: LGR2 antag)
CC[n+]1c(/C=C/C=C/c2ccc(N(C)C)cc2)sc2ccccc21	TROY NFkB inh 52, TWEAK Fn14 block 56
CC1CN=C(NC(C)c2ccccc2)S1 (stereo unspecified)	HSP90 refold inh 17 | HSP90 confirm inactive | luciferase ctr inactive
Cc1cccc(N2C(=O)NC(=O)/C(=C\c3cnc(-c4ccccc4)nc3)C2=O)c1	none
O=c1[nH]c2ccccc2n1C1CCN(C(CCc2ccccc2)c2nnnn2-c2ccc3c(c2)OCCO3)CC1 (stereo unspecified)	LGR2 antag 92, TROY NFkB inh 59, TWEAK Fn14 block 70 (no result: HSP90 refold inh)
CC1=CC2OC3CC4OC(=O)C=CC=CC(=O)OCCC(C)C(O)C(=O)OCC2(CC1O)C4(C)C31CO1 (stereo unspecified)	TROY NFkB inh 84.4, TWEAK Fn14 block 96.0 (no result: LGR2 antag, HSP90 refold inh)
O=C1NC(=S)NC(=O)C1=Cc1cccn1-c1ccc(O)cc1	TWEAK Fn14 block 71 (no result: LGR2 antag)
COc1ccc(CN2CCN(C(=O)Cc3ccccc3)CC2)c(OC)c1	none

Screening results (PubChem)
